Bioassay records: PubChem BioAssay, Broad Institute
An excerpt weighted towards active compounds, which were near 6.7% of everything screened.
Pf_Dd2_inh = inhibitors of Plasmodium falciparum Dd2 growth | 94,000 tested, 2.3% active | activity change, % at 10 µM | P. falciparum Dd2 growth, SYBR Green, 72 h; stronger effect = lower value; in the data active means activity change below about -80%; inconclusive means no clear call, values can overlap the other calls
T_cruzi_growth-1 = inhibitors of T. cruzi proliferation. T. cruzi beta-gal in NIH3T3, GalScreen luminescence, 90 h. inhibition, % at 8.34 µM. 77,000 tested, 5.9% active;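 active means mean inhibition above about 93%, with at least 55% of replicates each passing it, limit read from the data, passing the limit was not always enough; inconclusive means only one of those two conditions holds; inactive means neither condition holds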
C_diff_growth = C. difficile growth inhibition. Clostridium difficile clinical isolate growth, OD600, 24 h; stronger effect = lower value. growth activity, negative = inhibition, % at 16 µg/mL (by protocol). 86,000 tested, 0.25% active. AID 1259249;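 active means mean growth activity at or below -80% and every replicate also at or below -80%; inconclusive means mean at or below -80% but some replicate above -80%; inactive means mean growth activity above -80%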;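 further: 0% = DMSO wells and -100% = levofloxacin 16 µg/mL wells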
T_cruzi_growth-2 = blocks T. cruzi growth in NIH3T3 host cells. shares compounds with T_cruzi_growth-1. T. cruzi beta-gal in NIH3T3, GalScreen luminescence, 90 h. inhibition, % at 8.35 µM. 5,600 tested, 72% active. AID 651739;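 active means mean replicate inhibition above about 95% and at least 55% of replicates individually reaching it, limit read from the data; inconclusive means only one of the two criteria is met; inactive means neither criterion is met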
T_cruzi_growth-3 = Trypanosoma cruzi proliferation inhibition; shares compounds with T_cruzi_growth-1; T. cruzi beta-gal in NIH3T3, GalScreen luminescence, 90 h; inhibition, % at 2.09 µM; 5,600 tested, 21% active; AID 651740;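 active means mean inhibition above about 95%, with at least 55% of replicates also reaching it, limit read from the data; inconclusive means meets just one of the two conditions; inactive means meets neither condition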;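 further: plate controls were neutral control median for no effect and positive control median for full effect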
NIH3T3_tox = kills mouse NIH/3T3 fibroblasts | shares compounds with T_cruzi_growth-1 | NIH/3T3 viability, CellTiter-Glo ATP luminescence, 90 h | cytotoxicity (signal decrease), % at 8.35 µM | 5,600 tested, 14% active;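 active means mean signal decrease across replicates above about 35% based on untreated-well scatter, with enough replicates individually passing, limit read from the data; inconclusive means no rule stated though some were filed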;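 further: 0% = median of neutral control wells and 100% = median of positive control wells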
3T3_cytotox_2 = cytotoxicity in mouse NIH/3T3 fibroblasts | shares compounds with T_cruzi_growth-1 | NIH/3T3 viability, CellTiter-Glo ATP luminescence, 90 h | inhibition, % at 24.9 µM | 5,600 tested, 56% active;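 active means mean loss of cell viability signal at or above a set limit, and enough replicates individually reaching it; inconclusive means meets only the mean limit or only the replicate share; inactive means meets neither condition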;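 further: 0% = median of neutral control wells and 100% = median of positive control wells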
Active calls of the source: *; ? = inconclusive; / = not tested or not shown.

SMILES Pf_Dd2_inh T_cruzi_growth-1 C_diff_growth T_cruzi_growth-2 T_cruzi_growth-3 NIH3T3_tox 3T3_cytotox_2
O=S(=O)(c1ccccc1)N1C[C@@H]2[C@H](c3ccccc31)[C@H](CO)N2Cc1ccc(F)cc1 -8.4 94.2 -0.9 / / / /
C[C@@H]1CN([C@@H](C)CO)C(=O)c2c(c3ccccc3n2C)-c2ccccc2CO[C@H]1CN(C)Cc1ccc(F)cc1 -50.3 / 51.4 / / / /
CCCN(C)C[C@H]1Oc2ncc(-c3ccccc3)cc2C(=O)N([C@H](C)CO)C[C@H]1C -16.1 / 3.2 / / / /
C[C@@H]1CN([C@@H](C)CO)C(=O)Cc2cc(NC(=O)C3CC3)ccc2O[C@H]1CN(C)Cc1ccc(-c2ccccc2)cc1 -8.5 113.8* 4.7 101.5* 84.6 11.2 103.3*
COCC(=O)Nc1ccc2c(c1)C(=O)N(C)C[C@@H](OC)[C@H](C)CN(Cc1ccncc1)[C@H](C)CO2 17.3 -42.9 / / / / /
Cc1noc(C)c1S(=O)(=O)Nc1ccc2c(c1)CC(=O)N([C@H](C)CO)C[C@H](C)[C@H](CN(C)S(=O)(=O)c1ccc(Cl)cc1)O2 -55.1 11.9 16.7 / / / /
CO[C@H](CN(C)C(=O)Nc1ccc(C(F)(F)F)cc1)[C@H](C)CN(Cc1ccccc1Cl)[C@H](C)CO -64.5 105.1* / 110.3* 82.3 46.1* 104.5*
C[C@@H]1CN([C@@H](C)CO)C(=O)c2cc(NC(=O)C3CCCCC3)ccc2O[C@@H](C)CCCCO[C@H]1CN(C)Cc1ccc(C(=O)O)cc1 17.6 5.8 -0.5 / / / /
C[C@@H]1CN([C@@H](C)CO)C(=O)c2cc(NC(=O)Nc3ccc4c(c3)OCO4)ccc2O[C@@H]1CN(C)Cc1ccccc1 20.5 -11.3 7.0 / / / /
Cc1ccccc1S(=O)(=O)N1[C@@H](C#N)[C@@H](c2ccc(-c3ccccc3)cc2)[C@@H]1CO -27.8 102.3* 13.1 101.4* 102.7* 49.8* 73.5*
C[C@@H]1CN([C@@H](C)CO)C(=O)c2cccc(NC(=O)Nc3ccc(C(F)(F)F)cc3)c2O[C@H]1CN(C)S(=O)(=O)c1cccs1 -34.5 99.3* 13.0 101.3* 70.8 32.9 38.7*
CN(C)c1ccc2c(c1)[C@H]1C[C@@H](CC(=O)NCc3ccc(Oc4ccccc4)cc3)O[C@@H](CO)[C@H]1O2 -44.1 108.4* -3.4 48.2 22.3 3.3 16.9
CCc1cnc(N2[C@H](CO)[C@@H](c3ccc(-c4cccc(F)c4)cc3)[C@@H]2C#N)s1 2.8 84.8 18.3 / / / /
CC(=O)N1CCCCN2[C@H](CO)[C@@H](c3ccc(C#Cc4ccccc4F)cc3)[C@H]2C1 -24.4 102.8* -5.6 74.7 44.0 45.9* 104.3*
CCCNC(=O)N1[C@H](CO)[C@@H]2c3ccccc3N(C(=O)c3ccc(F)cc3)C[C@@H]21 -26.6 16.6 -3.1 / / / /
C[C@H]1CN([C@@H](C)CO)S(=O)(=O)c2ccc(C3=CCCC3)cc2O[C@H]1CN(C)S(C)(=O)=O 2.5 24.2 / / / / /
C[C@@H]1CN([C@@H](C)CO)C(=O)c2cc(NC(=O)Cc3ccccc3)ccc2O[C@@H](C)CCCCO[C@H]1CN(C)S(=O)(=O)c1ccc(Cl)cc1 -76.0 40.3 -0.4 / / / /
C[C@H]1CN([C@@H](C)CO)C(=O)c2cccc(NS(=O)(=O)c3cn(C)cn3)c2O[C@H]1CN(C)Cc1ccncc1 7.3 / 0.0 / / / /
O=C(c1ccccc1)N1C[C@H]2[C@@H](c3ccccc31)[C@H](CO)N2C(=O)Nc1ccccc1Cl -60.6 32.3 6.1 / / / /
CCC(=O)N(C)C[C@@H]1Oc2cc(C#CCC3CCCC3)ccc2S(=O)(=O)N([C@H](C)CO)C[C@@H]1C -55.3 105.4* 4.0 107.0* 86.6 4.5 97.3*
Cc1noc(C)c1S(=O)(=O)Nc1ccc2c(c1)C(=O)N([C@H](C)CO)C[C@H](C)[C@H](CN(C)Cc1ccc(C(=O)O)cc1)OCCCC[C@@H](C)O2 11.9 19.5 -6.9 / / / /
C[C@@H]1CCCCO[C@@H](CN(C)S(=O)(=O)c2ccc(F)cc2)[C@@H](C)CN([C@@H](C)CO)C(=O)c2cc(NC(=O)C3CCCCC3)ccc2O1 -78.3 41.5 8.4 / / / /
C[C@H](CO)N1C[C@H](C)[C@H](CN(C)C(=O)CC2CC2)Oc2cc(-c3cncnc3)ccc2S1(=O)=O -2.1 21.2 -2.7 / / / /
C[C@H](CO)N1C[C@H](C)[C@H](CN(C)C(=O)Nc2cccc3ccccc23)OCCCC[C@H](C)Oc2ccc(NC(=O)Nc3ccc(F)cc3)cc2C1=O -48.3 ? -3.1 100.8* 70.6 0.4 0.1
O=C(C[C@H]1CC[C@@H]2[C@H](COC[C@@H](O)CN2Cc2cccc(-c3ccncc3)c2)O1)N1CCN(c2ccccc2)CC1 -18.7 58.5 2.3 / / / /
SMILES Pf_Dd2_inh T_cruzi_growth-1 C_diff_growth T_cruzi_growth-2 T_cruzi_growth-3 NIH3T3_tox 3T3_cytotox_2
C[C@H]1CN([C@@H](C)CO)S(=O)(=O)c2ccc(/C=C/c3ccccc3)cc2O[C@@H]1CN(C)C(=O)c1ccc2c(c1)OCO2 -63.1 118.5* 1.6 104.3* 61.1 30.4 38.5*
Cc1noc(C)c1S(=O)(=O)N(C)C[C@H]1OCCCC[C@H](C)Oc2ccc(NC(=O)C3CCCCC3)cc2C(=O)N([C@@H](C)CO)C[C@H]1C -61.4 -4.1 5.6 / / / /
CCCN(C)C[C@@H]1Oc2cc(C#Cc3ccc(F)cc3)ccc2S(=O)(=O)N([C@@H](C)CO)C[C@H]1C -17.4 93.7* 4.3 104.7* 39.8 31.4 106.2*
C[C@H]1CN([C@@H](C)CO)C(=O)c2cccc(NS(=O)(=O)c3ccc(Cl)cc3)c2O[C@@H]1CN(C)Cc1ccc(Cl)c(Cl)c1 -16.7 66.1 17.7 / / / /
O=C(Cc1ccccc1)N[C@H]1C=C[C@@H](CC(=O)N2CCCCC2)O[C@@H]1CO -0.6 -2.7 -1.5 / / / /
C[C@@H]1CN([C@@H](C)CO)C(=O)c2cc(NC(=O)c3ccccc3)ccc2O[C@@H](C)CCCCO[C@H]1CN(C)S(=O)(=O)c1cn(C)cn1 -0.7 / 14.6 / / / /
C[C@H]1CCCCO[C@@H](CN(C)C(=O)Nc2ccc3c(c2)OCO3)[C@@H](C)CN([C@@H](C)CO)C(=O)c2cc(NC(=O)Nc3ccc(F)cc3)ccc2O1 -56.0 103.0* 5.3 106.4* 74.7 -0.8 -9.3
